# CYP2C19 inh: blocks human cytochrome P450 2C19. inhibition, % at 5 µM. CYP2C19 Supersomes, luciferin-H EGE luminescence, 30 min. P33261. 96,000 compounds, 21% hits;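 active means CYP2C19 inhibition above a set limit at 5 µM in the primary screen, cut at about 50% in these data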
# CYP2C9 inh: blocks human cytochrome P450 2C9 | inhibition, % at 5 µM | 96,000 compounds, 20% hits | P11712 | CYP2C9 Supersomes, luciferin-H conversion, luminescence | AID 777;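 active means blocking of liver enzyme CYP2C9 beyond about 50% at 5 µM, limit read from the data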
# Target sequence (P11712 whole entry, looked up): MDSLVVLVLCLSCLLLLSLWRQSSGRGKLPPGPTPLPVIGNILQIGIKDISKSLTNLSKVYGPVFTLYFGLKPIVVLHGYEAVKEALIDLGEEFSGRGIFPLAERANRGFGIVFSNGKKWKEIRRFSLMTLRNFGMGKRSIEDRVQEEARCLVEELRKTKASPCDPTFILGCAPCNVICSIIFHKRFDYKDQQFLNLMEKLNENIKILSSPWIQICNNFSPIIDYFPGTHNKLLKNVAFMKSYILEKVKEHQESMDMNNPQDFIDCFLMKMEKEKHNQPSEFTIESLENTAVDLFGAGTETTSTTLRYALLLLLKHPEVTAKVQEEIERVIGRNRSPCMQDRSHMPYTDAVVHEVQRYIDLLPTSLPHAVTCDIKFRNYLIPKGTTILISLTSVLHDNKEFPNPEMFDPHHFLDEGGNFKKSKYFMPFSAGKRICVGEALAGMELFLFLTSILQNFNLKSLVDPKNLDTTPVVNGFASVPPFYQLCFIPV
# PLAP activator: human PLAP activation. activation fold at 20 µM. 96,000 compounds, 1.2% hits. purified PLAP enzyme, luminescent substrate read-out; active compounds read high. P05187. AID 696; in the data active means activation fold above about 2
# CYP2C9 activ: increases human cytochrome P450 2C9 activity; 96,000 compounds, 1.4% hits; recombinant CYP2C9, luciferin-H conversion, luminescence; active compounds read high; factor 1 = untreated enzyme, 0 = blocked; AID 1024; activation factor at 5 µM;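 active means activation factor of 2 or more for CYP2C9 at a 5 µM dose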
# CYP2C19 act: activators of human cytochrome P450 2C19; activation factor at 5 µM; 96,000 tested, under 10 active; P33261; AID 1025; recombinant CYP2C19, luciferin-H EGE luminescence; active compounds read high; 0 = fully inhibited enzyme, 1 = untreated enzyme;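 active means activation factor of at least 2 at 5 µM in the primary screen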
# Numbers stand for hits; i = inactive; nt = no result shown. Only some compounds are listed: those with a hit (about 31% of all), similar ones and a draw of the others.
SMILES,CYP2C19 inh,CYP2C9 inh,PLAP activator,CYP2C9 activ,CYP2C19 act
CCOC(=O)c1cc(-c2nnc(SCC(=O)Nc3ccc(F)cc3)o2)c(C)nc1C,i,51,i,i,i
CCOC(=O)c1c(C)[nH]c(C(=O)CSc2nc3ccccc3o2)c1C,i,i,i,i,i
C=CCn1c(NC(=O)c2ccc(Br)o2)c(C(=O)OCC)sc1=S,i,88,i,i,i
CCOC(=O)Cc1nnc(NC(=O)CC)s1,i,i,i,i,i
CC(C)n1cc(NC(=O)c2cc(-c3ccccc3)on2)cn1,i,i,i,i,i
CCN(CCCNC(=O)c1c(C)cc(=O)oc1C)c1ccccc1,98.5,83.1,i,i,i
CCN(CC)S(=O)(=O)c1cccc(-c2nnc(SCC(=O)c3cc(C)n(C4CC4)c3C)o2)c1,64.1,69.7,i,i,i
O=C(Nc1ccc2c(c1)C(=O)N(CC1CCCO1)C2=O)c1cccc(Br)c1 (configuration not stated),i,i,i,i,i
c1cnc(Oc2ccc3oc4ccccc4c3c2)nc1,63,i,i,i,i
CCCCOc1ccccc1-c1cc(C(=O)O)[nH]n1,i,i,i,i,i
Cc1ccc(OCc2nnc(SCC(=O)c3cccc([N+](=O)[O-])c3)n2C)cc1,i,i,i,i,i
Oc1c(C=NCc2ccncc2)sc2ccccc12,92,i,i,i,i
C=CCn1c(=O)c2c(nc3n2CCN3c2cccc(Cl)c2C)n(C)c1=O,i,i,i,i,i
O=C(/C=C/c1ccco1)NC(=S)Nc1ccc(Cl)cn1,i,i,i,i,i
CN(C)c1cc[nH]c(=O)c1C#N,i,i,i,i,i
CCOC(=O)C1=C(C)Nc2ncnn2C1c1cc(Br)ccc1F (configuration not stated),i,i,i,i,i
COCC(C)NCc1ccccc1C (configuration not stated),i,80.0,i,i,i
CN(C)C(=O)C(=O)c1c(-c2ccccc2)cc2ccccn12,i,i,i,i,i
NC(=O)c1ccsc1NC(=O)c1nc(-c2ccccc2)n(-c2ccccc2)n1,i,61,i,i,i
Cc1cccc(OCC(=O)N/N=C/c2cn[nH]c2-c2ccc(Cl)c(Cl)c2)c1,i,57,i,i,i
CCN(CCCNC(=O)CCn1c(=O)[nH]c2ccccc2c1=O)c1ccccc1,62,i,i,i,i
Cc1ccc(-n2c(C)cc(/C=N/NC(=O)c3ccc(CN4CCOCC4)cc3)c2C)cc1,i,i,i,i,i
CCN(CC)C(=O)CSc1nc2c(sc(=S)n2-c2ccccc2)c(=O)n1Cc1ccco1,i,67,i,i,i
O=C1C2C3C=CC([C@@H]2C(=O)N1C1CC1)[C@H]1C(=O)N(C2CC2)C(=O)C31 (some centres not stated),i,i,i,i,i
COc1ccc(N(CC(=O)NCc2ccccc2OC)S(=O)(=O)c2c(C)nn(C)c2C)cc1,66,94,i,i,i
SMILES,CYP2C19 inh,CYP2C9 inh,PLAP activator,CYP2C9 activ,CYP2C19 act
O=C(Cc1cnn(-c2ccccc2)c1)c1ccc(O)c(O)c1O,65.1,79.1,2,i,i
O=C(O)CCn1c(SCc2cccc3ccccc23)nc2ccccc21,i,66,i,i,i
COc1cccc(C(=O)O/N=C(\N)c2ccncc2)c1,82,70,i,i,i
CC(C)Oc1cc(NC(=O)CSCC(=O)Nc2cccc(C(F)(F)F)c2)c(Cl)cc1Cl,i,i,i,i,i
O=C(CSc1nnc(-c2ccncc2)o1)Nc1ccccc1Cl,90,i,i,i,i
Cn1ccnc1SCC(=O)Nc1ccc2nc(SCC(=O)NC3CC3)sc2c1,i,62,i,i,i
CCOC(=O)Cn1c(=O)oc2cc(S(=O)(=O)Nc3ccc(N(CC)CC)cc3C)ccc21,66.7,61.2,i,i,i
Fc1ccccc1N1CCN(C(c2ccncc2)c2nnnn2C2CCCC2)CC1 (configuration not stated),85.6,64.5,i,i,i
COCCn1c(C)cc(C(=O)COC(=O)C23CC4CC(CC(O)(C4)C2)C3)c1C,i,i,i,i,i
Cc1ccccc1NC(=O)NCC1CCCO1 (configuration not stated),i,i,i,i,i
CN(C)c1ccc(C(=O)OCC(=O)NC2CCCCC2)cc1,88,i,i,i,i
Cc1ccccc1N(C(=O)c1cccs1)c1nc2ccccc2s1,i,88,i,i,i
CCOC(=O)c1ccc(NC(=O)CCc2nc(-c3cccc(C)c3)no2)cc1,i,52,i,i,i
Cc1ccnc(NC(=O)C2CCCN(S(=O)(=O)c3cnc[nH]3)C2)c1 (configuration not stated),i,58.3,i,i,i
CC(C)(C)c1ccc(-c2nnc3sc(-c4ccncc4)nn23)cc1,58,53,i,i,i
Cc1ccc(-n2nc3c(c2NC(=O)c2ccccc2Br)CS(=O)C3)cc1 (configuration not stated),i,i,i,i,i
CCOC(=O)C1(C)NC(c2ccc(OC)cc2OC)C2C(=O)N(c3cccc(OC)c3)C(=O)C21 (configuration not stated),80,83,i,i,i
CCN(CC)C(=O)CCCOc1ccc(Cl)cc1Cl,97,i,i,i,i
CCOC(=O)c1c(C)nc2ccccc2c1C,i,i,i,i,i
C=CCn1c(COc2ccc(CC)cc2)nnc1SC/C(O)=C(\C#N)c1nc2ccccc2[nH]1,i,i,i,i,i
O=C(C1CCC1)N1CCN(Cc2ccccc2)CC1,93,i,i,i,i
CCCCOc1cccc(C(=O)N(Cc2ccco2)C2CCS(=O)(=O)C2)c1 (configuration not stated),i,81.9,i,i,i
Cn1c(SCc2ccccc2)nnc1-c1ccc2c(c1)OCO2,88,i,i,i,i
CC(C)(C)C(=O)NCCCc1nc2ccccc2n1CCCOc1ccc(Cl)cc1,i,84,i,i,i
Clc1ccc2nc(SCc3nnc(-c4ccccc4)o3)[nH]c2c1,86,76,i,i,i
SMILES,CYP2C19 inh,CYP2C9 inh,PLAP activator,CYP2C9 activ,CYP2C19 act
CCCn1nc(Oc2nc(NCC)nc(NCC)n2)ccc1=O,i,i,i,i,i
CCCn1nnnc1NC(=O)c1cccs1,i,i,i,i,i
COC(=O)CN(Cc1ccco1)S(=O)(=O)c1ccccc1,i,i,i,i,i
O=S(=O)(c1cccc(S(=O)(=O)N2CCOCC2)c1)N1CCCCC1,i,i,i,i,i
Cc1ccc(CCN2CC(C(=O)NCCCN3CCCCCC3)CC2=O)cc1 (configuration not stated),i,i,i,i,i
O=C(O)c1ccc(-c2ccco2)n1Cc1ccccc1,i,71,i,i,i
O=C(CSc1nnc(C2COc3ccccc3O2)o1)Nc1nccs1 (configuration not stated),i,i,i,i,i
CCOC(=O)C1=C(C)NC(=S)NC1c1ccc(-c2cccc(Cl)c2C)o1 (configuration not stated),i,50.3,i,i,i
CCN1CCN(c2oc(COc3ccc(-c4ccccc4)cc3)nc2C#N)CC1,93,81,i,i,i

# Source: PubChem (Sanford-Burnham Center for Chemical Genomics)
